Assay outcomes deposited in PubChem BioAssay by several laboratories.
V-ATPase pH – yeast V-ATPase proton transport regulation by pHLuorin; S. cerevisiae, pHLuorin cytosolic pH fluorescence; response, % at 10 µM; hit rate 0.37% among 350,000; in the data active = response mostly above about 7.3%, no sharp cut-off; inactive = mostly below about 5.4%; also: actives read high
NPR1 activator – GC-A (human) enzyme activation | activation, % at 10 µM | HEK293 GC-A cells, cGMP TR-FRET, EC30 ANP; 0% at EC30 ANP, 100% saturating ANP | hit rate 0.14% among 370,000; in the data active = activation above about 40%
Target sequence (P16066 whole entry, looked up): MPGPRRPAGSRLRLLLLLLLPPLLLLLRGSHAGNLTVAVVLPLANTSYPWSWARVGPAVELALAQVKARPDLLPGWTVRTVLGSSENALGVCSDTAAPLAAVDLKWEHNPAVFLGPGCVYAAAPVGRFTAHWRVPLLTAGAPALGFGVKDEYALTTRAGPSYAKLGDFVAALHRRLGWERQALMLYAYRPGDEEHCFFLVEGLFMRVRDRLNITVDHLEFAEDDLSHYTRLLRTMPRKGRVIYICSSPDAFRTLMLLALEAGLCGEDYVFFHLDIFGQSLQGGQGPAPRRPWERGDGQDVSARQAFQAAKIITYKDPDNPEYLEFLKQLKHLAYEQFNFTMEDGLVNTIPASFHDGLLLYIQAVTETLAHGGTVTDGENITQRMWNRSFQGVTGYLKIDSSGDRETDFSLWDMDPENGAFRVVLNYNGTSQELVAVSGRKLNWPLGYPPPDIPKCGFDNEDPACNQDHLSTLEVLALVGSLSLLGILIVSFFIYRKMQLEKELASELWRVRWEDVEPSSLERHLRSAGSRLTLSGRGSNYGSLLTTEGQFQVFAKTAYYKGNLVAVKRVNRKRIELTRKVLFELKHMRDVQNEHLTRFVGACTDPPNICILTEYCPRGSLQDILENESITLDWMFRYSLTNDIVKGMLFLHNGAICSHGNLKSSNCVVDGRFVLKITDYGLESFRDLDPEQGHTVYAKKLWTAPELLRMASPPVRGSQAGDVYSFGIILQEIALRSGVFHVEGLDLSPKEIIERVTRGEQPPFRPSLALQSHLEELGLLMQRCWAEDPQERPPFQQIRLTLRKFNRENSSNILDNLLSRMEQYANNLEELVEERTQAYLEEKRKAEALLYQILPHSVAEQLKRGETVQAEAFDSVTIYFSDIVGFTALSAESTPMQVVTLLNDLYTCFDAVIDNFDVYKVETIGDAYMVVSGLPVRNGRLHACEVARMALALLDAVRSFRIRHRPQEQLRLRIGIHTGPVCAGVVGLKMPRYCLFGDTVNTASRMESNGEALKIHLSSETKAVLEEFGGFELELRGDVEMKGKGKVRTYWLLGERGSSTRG
Rev-erbA mod – modulates human Rev-erb alpha binding to DNA. hit rate 0.79% among 370,000. P20393. Rev-erbα–FITC-DNA binding, fluorescence polarization, 90 min. activity, % at 10 µM. AID 1259318;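 active = activity above about 14%, limit read from the data; passing the limit was not always enough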;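 also: 0% = DMSO wells with 35 nM protein and 100% = DMSO wells with 750 nM protein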
GC-B act – GC-B (human) receptor activation. P20594. HEK293-GC-B cells, CNP EC30, cGMP TR-FRET; 0% at EC30 CNP, 100% saturating CNP. activation, % at 10 µM. hit rate 0.11% among 370,000. AID 1920062;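 active = activation at 10 µM reaching about 35% in either raw or pattern-adjusted values, limit read from the data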
PG9 binder – binds the HIV-1 gp120 antibody PG9; TR-FRET gp120-PG9 antibody binding; inhibition, % at 6.7 µM; hit rate 0.43% among 360,000; in the data active = inhibition above about 8.5%
NR1D1 mod conf – Rev-erb alpha (human) modulation, hit confirmation | activation, % at 25 µM | shares compounds with Rev-erbA mod | Rev-erb alpha FITC-DNA binding, fluorescence polarization, 90 min | hit rate 61% among 3,000 | AID 1259319;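 active = activation at or above a set limit, or at least 3 SD above the negative control mean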;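 also: 0% = 35 nM protein with DMSO and 100% = 750 nM protein high control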
RORg DNA counter – RORgamma DNA-binding activity, dose-response counter-screen. shares compounds with Rev-erbA mod. purified RORgamma protein-FITC-DNA binding, fluorescence polarization. IC50, µM. hit rate 8% among 910;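 active = Compounds whose fitted half-maximal concentration for disrupting protein-DNA binding is below 10 micromolar; the record names Rev-erb in its text, so the target is in doubt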
Active calls of the source: *; i = inactive; · = not tested or not shown. Only some compounds are listed: those with a hit (about 1.6% of all), similar ones and a draw of the others.

SMILES	V-ATPase pH	NPR1 activator	Rev-erbA mod	GC-B act	PG9 binder	NR1D1 mod conf	others
Cc1cc(OC(C)CCN2CCC(C(O)(c3ccccc3)c3ccccc3)CC2)ccc1Br (stereo unspecified)	·	-20	-2	-2	·	·
CCc1cc(=O)oc2c(C)c(OCC(=O)NCc3ccccn3)ccc12	-2	-1	30*	-11	0	23*
O=C(OCCN1CCN(C2CN(Cc3cn(Cc4ccccc4Cl)nn3)S(=O)(=O)C2)CC1)c1cc2ccccc2o1 (stereo unspecified)	·	2	5	-2	·	·
CCCCNC(=O)C[C@H]1C[C@@]2(C(=O)OC)C(=C[C@H](C(C)(C)C)O[C@@H]2C)N(Cc2cccc3ccccc23)C1=O	·	-13	5	-18	·	·
Cc1cc(C(=O)CSc2nc3ccccc3c(=O)n2C)c(C)n1Cc1ccc2c(c1)OCO2	1	-1	42*	-6	2	6
CCc1ccc([C@@H]2C[C@H]3CN(Cc4ccccc4OC)C(=O)[C@]34CCCN24)cc1	-3	-2	53*	0	-2	3
COc1ccc(-c2cc3c(=O)n(CC(=O)Nc4ccc(C(C)=O)cc4)ncn3n2)cc1	6	3	34*	-4	-2	41*	RORg DNA counter=>40
CC(OC(=O)OC1CCCCC1)OC(=O)C1=C(CSc2nnnn2CCN(C)C)CS[C@@H]2[C@H](NC(=O)Cc3csc(N)n3)C(=O)N12 (stereo partly specified)	·	·	-7	·	·	·
CCCCCCCCN1C(=O)[C@@H](CC(=O)N2CCC(c3ccccc3)CC2)C[C@@]2(C(=O)OC)C1=C[C@H](COCc1ccccc1)O[C@@H]2C	·	-5	0	9	·	·
O=c1[nH]c(=O)n(CCc2ccc(F)cc2)c(O)c1C=NCc1ccc2c(c1)OCO2	3	-20	21*	-23	-2	26*
Cc1ccc(-n2nccc2-c2nn(-c3cccc(C(F)(F)F)c3)c(=O)n(C)c2=O)cc1	1	-6	33*	13	-1	10
Cc1cc(C(=O)CSc2nnc(-c3ccccc3)n2Cc2ccc3c(c2)OCO3)c(C)n1C	3	5	6	4	1	·
O=C(Nc1ccc(C(F)(F)F)cc1)c1cc(-c2cccnc2)nc2ccc(Br)cc12	-5	10	34*	3	0	22*
Cc1c(C(=O)Nc2cccc(S(=O)(=O)N3CCOCC3)c2)oc2ccc(Br)cc12	7	4	16*	-1	1	-2
CC(=O)c1cc2c(cc1NC(=O)CSc1nc3ccc(C)cc3[nH]1)OCO2	-2	-5	1	-4	2	·
CCOC(=O)[C@]12CCCCC/C=C\1N(CCc1ccc(Cl)cc1)C(=O)[C@H]2CC(=O)N1CCCC1	·	-10	-5	0	·	·
COC(=O)c1ccc2c(=O)[nH]c(COC(=O)CCC(=O)c3ccc(Cl)cc3)nc2c1	5	3	20*	-2	6	6
Cc1ccc(N(Cc2cc3cc(C)ccc3[nH]c2=O)C(=O)c2cccs2)cc1	1	16	48*	6	1	79*	RORg DNA counter=>40
S=c1[nH]c(-c2ccc(Br)cc2)cn1CCc1ccccc1	4	-8	17*	-8	1	28*
O=C(CSc1ccc2nnc(-c3ccc(F)cc3)n2n1)N1CCCc2ccccc21	-5	1	2	-1	0	·
CCOC(=O)/C(C#N)=C\c1ccc(OCC(=O)Nc2ccc(C)cc2C)c(OC)c1	-9	47*	28*	2	2	21*
O=C(Nc1ccc(Cl)cn1)c1cc2c(s1)-c1ccccc1OC2	-4	2	30*	-1	0	7
COc1ccccc1C(=O)Nc1ccon1	-1	3	-4	3	-3	·
CCCc1nc(SCC(=O)NC2CC2)c2c(C)c(C)sc2n1	2	-6	22*	0	-1	8
CC(=O)OC12CCCN(C1)/C(=C/c1cccc(N(C)C)c1)C2 (stereo unspecified)	·	-2	2	-5	·	·
SMILES	V-ATPase pH	NPR1 activator	Rev-erbA mod	GC-B act	PG9 binder	NR1D1 mod conf	others
Cc1cc(C)c2nc(SCC(=O)N3CCCCC3)c(C#N)cc2c1	0	-3	27*	-2	-1	23*
CCOC(=O)CNC(=O)CSc1nnc(-c2ccc(C(C)(C)C)cc2)n1-c1ccc(Cl)cc1	·	-3	4	-3	·	·
Cc1nonc1NC(=O)CSc1nc2cc(Cl)ccc2c2c1CCCC2	-2	17	173*	19	·	132*
Cn1c(SCC(=O)Nc2cccc(F)c2)nnc1-c1cc2ccccc2o1	0	-8	75*	-11	2	102*	RORg DNA counter=>40
COc1ccc(OC)c(CN2C(=O)CCCCC2(C)c2nnnn2C2CCCC2)c1 (stereo unspecified)	·	3	3	2	·	·
O=C(Nc1nc(-c2cc3ccccc3o2)cs1)c1ccc(S(=O)(=O)N2CCCC2)cc1	1	1	3	7	-2	·
Cc1nc(N2CCC(C)CC2)c2c(C)c(C(=O)Nc3ccc(C)c(F)c3)sc2n1	1	-1	46*	-4	-3	32*	RORg DNA counter=i
CCOc1ccc2cc(C#N)c(SCC(=O)N3CCC(C)CC3)nc2c1	-3	-5	70*	-10	-1	34*
CC(=O)c1ccc(N2CCN(c3ccc(C(F)(F)F)cn3)CC2)cc1	1	-2	37*	-1	1	29*
COc1ccc(CN(C)C(=O)c2cc(-c3ccccc3)nc3ccc(C)cc23)c(OC)c1	-2	-5	6	-2	-1	·
O=C(NCc1ccc(Cl)cc1)O[C@H]1CC[C@@]23CCCN2C(=O)CCC[C@H]3C1	·	0	-4	-2	·	·
COc1ccc(OC)c(-c2cc(C(=O)Nc3cc(C)on3)no2)c1	2	2	21*	-14	3	16
COC(=O)C1CN(Cc2ccc(C)cc2)CCS(=O)(=O)N1Cc1cn(Cc2ccc(OC)cc2)nn1 (stereo unspecified)	·	-3	-4	4	·	·
COC(=O)c1ccc(Cn2ccc3ccc(-c4ccc5ccn(C(=O)c6ccccc6)c5c4)cc32)cc1	·	0	14	5	·	·
O=C(CSc1nc2ccccc2n1Cc1ccccc1)NN=Cc1c[nH]c2ccccc12	·	-3	5	-12	·	·
COc1ccc([C@H]2CC(=O)C=C(c3ccc4[nH]ccc4c3)C2)cc1OC	-2	1	-6	8	-1	·
CC(C)NC(=O)/C(C#N)=C/c1ccc(N(C)C)o1	-2	-15	25*	-4	-30	7
Cc1ccc(CSc2nnc(-c3n[nH]c4c3CCC4)n2N)cc1	·	-4	1	-2	·	·
Oc1[nH]c2ccc(Br)cc2c1N=NC(=S)N1CCOCC1	-5	-1	19*	4	-1	24*
CCN(CC)c1ccc(S(=O)(=O)N2CCCCC2)cc1NC(=O)C1CSC2(C)CCC(=O)N12 (stereo unspecified)	0	-1	23*	3	1	22*
O=C(CNC(=O)c1cccc(Br)c1)N/N=C/c1ccc[nH]1	-1	0	0	-1	-2	·
CSc1nc2cc(C)nn2c(-c2ccccc2)c1C#N	-2	2	26*	-3	-1	10
Cc1c(N=C2N=C(NC(=O)c3cccs3)c3ccccc32)c(=O)n(-c2ccccc2)n1C	0	80*	18*	-4	0	16
